Records with an inconclusive call do not appear. Unmarked numbers belong to inactive results. Activity calls are given as the source filed them. Calls come from the whole dose curve; as a rule, active = well fitted inhibition curve with a large enough effect; inconclusive = small, poorly fitted or top-dose-only effect; inactive = flat fitted curve, though single readings scatter.
assay: P-glycoprotein substrates identified in KB-8-5-11 adenocarcinoma cell line, qHTS therapeutic library screen (AID 1346987); conditions: KB-8-5-11 (P-gp overexpressing) viability, CellTiter-Glo, 72 h; series mostly up to 44.5 µM; activity change, negative = cytotoxicity: at the top concentration; note: nearly all actives have a fitted effect of over 65% in size
In short: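 In this qHTS, P-gp-rich KB-8-5-11 cells received library compounds across a concentration range. Viability was quantified by luminescence after 72 h at 37 degree C.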
% is set by controls: 0 for no effect and ±100 for the full control effect.

| Compound | activity change, negative = cytotoxicity | outcome |
| --- | --- | --- |
| C[C@@H]1O[C@@H](O[C@H]2[C@H](O)[C@@H](O[C@@H]3O[C@H](CO)[C@H](O)[C@H](O)[C@H]3O)[C@H](O[C@H]3CC[C@@]4(C)C(CC[C@]5(C)C4CC=C4[C@@H]6CC(C)(C)CC[C@]6(C(=O)O[C@@H]6O[C@H](CO)[C@@H](O)[C@H](O)[C@H]6O)CC[C@]45C)C3(C)C)O[C@@H]2C(=O)O)[C@H](O)[C@H](O)[C@H]1O (stereo not given in full) | 2.63% [at 9.29 µM] |  |
| CC1(C)C[C@H]2C=C(C=O)[C@]3(C(=O)O)C[C@]3(C)[C@H]2C1 | -7.92% |  |
| COc1cc(O)cc(C)c1C(=O)OC1C(CO)OC(n2ccc(=O)[nH]c2=O)C1OC(C)=O (stereo not given) |  | inactive [at 17.3 µM] |
| CC12CC34CC(O)C5C(CO)(CO)CC(=O)CC5(C)C3CC1C2C4 (stereo not given) | -1.11% |  |
| CC(O)C1CCC2C3CCC4CC(OC5OC(C(=O)O)C(O)C(O)C5O)CCC4(C)C3CCC12C (stereo not given) | -6.91% |  |
| C/C=C1/[C@H](O[C@@H]2O[C@H](CO)[C@@H](O)[C@H](O)[C@H]2O)OC=C(C(=O)OC)[C@H]1CC(=O)OCCc1ccc(O)c(O)c1 | -4.46% [at 17.3 µM] |  |
| COC(=O)[C@H](c1ccccc1Cl)N1CCC2SC(=O)C=C2C1 (stereo not given in full) | -24.4% |  |
| CN(C)CCC[C@]1(c2ccc(F)cc2)OCc2cc(C#N)ccc21 | -3.17% |  |
| CC(=O)OC[C@]12[C@@H](OC(=O)c3ccoc3)C[C@@H]3[C@@H](OC(C)=O)[C@]1(OC3(C)C)[C@@](C)(O)C[C@H](OC(=O)c1ccoc1)[C@@H]2OC(=O)c1ccoc1 | -11.7% [at 17.3 µM] |  |
| COC(=O)Cn1nc(-c2cccc(OC)c2)c2ccccc21 |  | inactive |
| CC1=CCC2C(C)(C)CCCC2(C)C1CC12OC1C(O)C(CO)=CC2O (stereo not given) | 8.9% |  |
| CC[C@H](NC(=O)c1c(O)c(-c2ccccc2)nc2ccccc12)c1ccccc1 | -21% |  |
| C[C@@H]1O[C@@H](O[C@H]2[C@@H]3C=CO[C@@H](O[C@@H]4O[C@H](CO)[C@@H](O)[C@H](O)[C@H]4O)[C@@H]3[C@@]3(CO)O[C@@H]23)[C@H](O)[C@H](OC(=O)/C=C/c2ccc(O)c(O)c2)[C@H]1O |  | inactive [at 17.3 µM] |
| COC(=O)/C=C/c1ccc(O[C@@H]2O[C@H](CO)[C@@H](O)[C@H](O)[C@H]2O)cc1 | 5.7% |  |
| CC(=O)O[C@@H]1C(O)C[C@@]2(C)C(CC[C@@H](C)C23Cc2c(O)cc4c(c2O3)CNC4=O)C1(C)C (stereo not given in full) |  | inactive [at 17.3 µM] |
